# Rows were chosen to be rich in hits. Some 3% of all compounds tested hit in one or more screens of this group.
# TRPM1 prom inh – inhibitors of MITF-driven TRPM1 promoter in melanoma cells. 0.83% of 330,000 active. SK-MEL-5 TRPM1 promoter luciferase, 24 h. inhibition, % at 12.5 µM. AID 488899;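 active = mean inhibition across replicates of 60% or more, whatever share of single replicates reaches that level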
# ABHD5 PLIN5 PPI – ABHD5-PLIN5 protein interaction inhibition; Q00G26+Q8WTS1; Split G. princeps luciferase complementation, luminescence, 4 h; inhibition, % at 4 µM; 0.78% of 360,000 active; AID 602281;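 active = inhibition above the mean inhibition across every tested compound plus 3 SD, cut at about 22% in these data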;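 note: 0% = DMSO only wells and the 100% control is not disclosed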
# Target sequence (Q00G26 whole entry, looked up): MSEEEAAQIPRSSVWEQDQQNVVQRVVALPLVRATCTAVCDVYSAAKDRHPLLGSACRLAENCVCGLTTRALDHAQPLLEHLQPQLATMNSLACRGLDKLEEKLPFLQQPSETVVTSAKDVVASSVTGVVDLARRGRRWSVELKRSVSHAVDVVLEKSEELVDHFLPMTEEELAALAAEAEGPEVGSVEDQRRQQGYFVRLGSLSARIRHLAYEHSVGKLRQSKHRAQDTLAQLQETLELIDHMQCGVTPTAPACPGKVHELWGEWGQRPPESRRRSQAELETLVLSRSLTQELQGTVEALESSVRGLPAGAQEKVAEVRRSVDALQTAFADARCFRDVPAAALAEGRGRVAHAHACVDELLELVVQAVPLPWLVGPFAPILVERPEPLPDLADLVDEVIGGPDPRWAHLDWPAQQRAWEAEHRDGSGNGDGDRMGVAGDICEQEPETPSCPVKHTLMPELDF
# Target sequence (Q8WTS1 whole entry, looked up): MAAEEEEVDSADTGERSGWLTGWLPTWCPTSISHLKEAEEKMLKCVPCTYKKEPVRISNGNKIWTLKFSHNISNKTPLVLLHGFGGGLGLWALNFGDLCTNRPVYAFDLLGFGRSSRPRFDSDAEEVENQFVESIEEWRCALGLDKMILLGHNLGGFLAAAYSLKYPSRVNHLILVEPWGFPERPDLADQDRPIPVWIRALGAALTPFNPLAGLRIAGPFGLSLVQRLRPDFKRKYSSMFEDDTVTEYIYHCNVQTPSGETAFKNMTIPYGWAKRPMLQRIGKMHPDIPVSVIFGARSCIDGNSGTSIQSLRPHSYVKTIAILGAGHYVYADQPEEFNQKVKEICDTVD
# CF NFkB block – cystic fibrosis NF-kB activation inhibition | AID 588850 | 0.86% of 360,000 active | inhibition, % at 5 µM | KKLEB NF-kB-GFP reporter, PAF-induced, GFP fluorescence overnight;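 active = at least 50% inhibition at 5 µM, scaled per plate between neutral and stimulator controls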;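 note: PAF is a Pseudomonas aeruginosa culture filtrate used as stimulus; plate controls were PAF-stimulated DMSO wells for no effect and unstimulated DMSO wells for full effect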
# HIF-2a block – HIF-2a inhibition; 786-0 RCC cells HIF-2a reporter, luciferase luminescence, overnight; inhibition, % at 18.8 µM; 0.72% of 360,000 active; AID 624352;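 active = inhibition of the luminescence signal of 40% or more relative to plate controls, in a single-dose primary screen at 18.75 µM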
# Peg3 promoter – Peg3 promoter activity inhibition | HeLa PEG-Prom luciferase reporter, luminescence, overnight | inhibition, % at 20 µM | 1.7% of 360,000 active;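 active = inhibition of at least 50% at 20 µM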
# KKLEB cytotox – CF airway cell cytotoxicity counter-screen; KKLEB CF airway cells viability, ATPlite luminescence, overnight; active compounds read low; cells stimulated with P. aeruginosa culture filtrate; activity change (cytotoxicity), % at 5 µM; 0.36% of 360,000 active;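 active = corrected activity change at or below -50% at 5 µM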
# Starred values were filed as active, the others as inactive; x = no result shown.
SMILES,TRPM1 prom inh,ABHD5 PLIN5 PPI,CF NFkB block,HIF-2a block,Peg3 promoter,KKLEB cytotox
COc1ccc(-c2csc(NC(=O)C3CCN(c4ncnc5sc(C)c(C)c45)CC3)n2)cc1OC,85.7*,-5.7,38.0,-10.6,49.0,-3.4
CC(C)(C)OC(=O)N[C@@H](COCc1ccccc1)C(=O)N[C@@H](CO)[C@H](O)[C@@H]1C[C@@H]1C(=O)NC1CCCCC1,-8.0,-4.8,-7.8,-5.6,-8.8,3.7
Cc1ccc(NC(=O)CCn2cc(C(F)(F)F)ccc2=O)cc1,x,-3.5,4.6,8.7,15.0,11.3
CCCCCCc1cc2cc(C(=O)NC)c(=N)oc2cc1O,-2.9,2.6,17.4,-13.2,15.8,4.3
CCN1C(=O)CC(c2ccccc2)N(C2CCCC2)c2nc(Nc3ccc(C(=O)NC4CCN(C)CC4)cc3OC)ncc21 (stereo unspecified),87.4*,10.5,-75.4,10.7,93.7*,-20.1
COc1ccc(-c2cc(=O)oc3c(C)c(O)c(CN(C)C)cc23)cc1,1.2,4.8,54.8*,19.1,20.9,-4.6
CC(Oc1ccc(Br)cc1)C(=O)Nc1nc(-c2ccccn2)cs1 (stereo unspecified),67.2*,-10.3,15.1,20.6,40.1,-10.6
O=[N+]([O-])c1cc(-c2csc(NCCc3nc4cc(Cl)c(Cl)cc4n3CCCO)n2)ccc1Cl,-21.0,5.1,-16.2,3.0,91.8*,-22.1
Cc1cccc(CN2[C@@H](CC(C)C)COCCS2(=O)=O)c1,-3.0,-1.7,-1.9,8.4,14.9,-7.5
NCCN1CCN(CC(=O)N2c3ccccc3C(=O)Nc3cccnc32)CC1,-2.9,4.2,11.3,15.2,-5.0,15.8
COc1cc2c(cc1OC)C(c1cc(OC)c(OC)c(OC)c1)C1(O)C(=O)OCC1(O)C2 (stereo unspecified),2.6,7.3,5.8,9.1,-8.3,-2.4
Nc1nc(Cl)cc(N2CCC(c3cc(-c4ccc(Cl)cc4)n[nH]3)CC2)n1,65.2*,-1.4,-7.3,12.2,21.6,4.8
COc1cc(OC)cc(N(C(=O)CNC(=O)c2cccs2)C(C(=O)NCC2CCCO2)c2ccccc2)c1 (stereo unspecified),7.3,1.1,-15.1,18.6,8.7,3.4
COc1ccc(-c2cccc(-c3cc(=O)oc4cc(OC)cc(OC)c34)c2)cc1,67.0*,11.4,46.4,21.1,-4.2,-16.5
Cn1cc(C(=O)c2ccc(Cl)cc2Cl)cc1C(=O)N/N=C(\N)COc1ccc(Cl)cc1,8.1,11.8,5.1,29.5,52.6*,0.8
C[C@H]1CN([C@@H](C)CO)S(=O)(=O)c2ccc(C#Cc3ccccn3)cc2O[C@H]1CN(C)Cc1ccc(F)cc1,x,-7.4,1.0,-14.8,-18.8,-9.5
O=C(c1nn2c(C(F)(F)F)cc(-c3cccs3)nc2c1Br)N1CCCc2ccccc21,0.1,5.3,35.1,1.2,48.5,-19.3
Cc1nonc1CC(=O)N1CCCC(C(=O)c2ccc(Cl)cc2)C1 (stereo unspecified),4.9,-0.6,7.4,-4.1,18.6,-8.2
CCOC(=O)c1c(C)oc2c1c(CN1CCN(C(=O)OCC)CC1)c(O)c1ccccc12,-68.8,-20.0,3.8,-13.8,-249.6,-1.3
COc1ccccc1Cc1c(-c2ccc(Cl)cc2)nc2c(C)cc(Br)cn12,x,-11.7,47.9,-51.3,48.2,-26.5
Oc1c(CN2CCc3ccccc3C2)cc(Cl)c2cccnc12,75.1*,-3.4,23.8,-5.3,50.3*,-6.3
O=C(Nc1ccc(N2CCOCC2)c(Cl)c1)c1c(F)c(F)c(F)c(F)c1F,-1.4,-1.0,31.8,28.6,51.9*,-16.4
Oc1ccccc1-c1nc(NCCN2CCOCC2)c2ccccc2n1,-1.7,22.3*,-30.3,-59.1,21.8,-5.9
O=C(CCl)c1cc2c3c(c1)CC(=O)N3CCC2,44.0,-1.5,19.6,-6.9,81.0*,8.6
